Data taken from PubChem BioAssay AID1117319 (Southern Research Institute, 2015).
Values joined by “and” are separate entries in the source; they are usually repeats but may differ in a detail not shown here. Identical values can stand only once. The campaign covered roughly 260,000 compounds. About 1,500 (0.58%) were called active. Inconclusive results (about 5%) are left out.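 How the source made its calls: active means inhibition above a set limit at one or more doses, reproduced on every date tested; inconclusive means results disagree between test dates, or hit never tested in dose response; inactive means the rest.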 Only a sample is shown. Measured potencies and affinities stand elsewhere.

molecular target: Virion infectivity factor (Human immunodeficiency virus type 1 group M subtype B (isolate BH10)) + Virion infectivity factor (Human immunodeficiency virus type 1 group M subtype B (isolate BRU/LAI)) + Virion infectivity factor (Human immunodeficiency virus type 1 group M subtype B (isolate PCV12)) + Virion infectivity factor (Human immunodeficiency virus type 1 group M subtype B (isolate HXB2)) + DNA dC->dU-editing enzyme APOBEC-3G (Homo sapiens) (UniProt P69720+P69721+P69722+P69723+Q9HC16); experiment: inhibitors of Vif binding to APOBEC3G peptide, primary screen, biochemical, TR-FRET, GST-Vif 1-94, biotin-A3G peptide, dose response retest (AID 1117319); details: hits give high values;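 further: Vif residues 1-94 fused to GST binding biotinylated APOBEC3G peptide 110-148; 0% = full assay without inhibitor and 100% = GST in place of GST-Vif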

inhibition, inactive:
COC(=O)c1ccc(COc2nc(C)cc(C)c2C#N)o1 2.74%
CCN(CC)S(=O)(=O)c1ccc(N2CCOCC2)c(NC(=O)CCC2CCCCC2)c1 -9.59%
COc1ccc(N2CCN(C(=O)CSc3ccccc3)CC2)cc1 30.3%
O=C(O)c1ccccc1C(=O)N1CCN(c2ccccc2)CC1 3.73%
O=C(c1ccccc1C(=O)N1CCN(c2ccccc2)CC1)N1CCN(c2ccccc2)CC1 3.97%
O=C(CCSc1ccccc1)N1CCN(c2ccccc2)CC1 -3.65%
CCn1c(SCC(=O)N2CCN(c3ccccc3)CC2)nnc1-c1ccoc1C 7.37%
Cc1occc1-c1nnc(SCC(=O)N2CCN(c3ccc(F)cc3)CC2)n1C 8.11%
CCc1nn2c(=O)cc(COc3ccc(/C=C4\C(=N)N5N=C(CC(C)C)SC5=NC4=O)cc3)nc2s1 9.59%
COc1ccc(OC)c(C2C(C(=O)c3cccs3)=C(O)C(=O)N2CCN(C)C)c1 (configuration not stated) 0.56%
CN1CCN(CCCNC(=O)c2ccc(/C=C3/Sc4ccccc4N(Cc4cccc(Cl)c4)C3=O)cc2)CC1 2.32%
O=C(C1=C[C@H](c2ccc(Br)cc2)C[C@H](OCc2ccc(CO)cc2)O1)N1CCOCC1 15.5%
Clc1ncc2[nH]cnc2n1 1.24%
COc1cccc(NC2CC(=O)N(CCc3ccccc3)C2=O)c1 (configuration not stated) 1.52%
COc1ccc(NC2CC(=O)N(CCc3ccccc3)C2=O)cc1 (configuration not stated) 25.7%
O=C(/C=C/c1ccc(F)cc1)c1cc(Br)ccc1O -1.23%
O=C(/C=C/c1ccccc1)c1cc(Br)ccc(=O)c1O 24.6%
O=C(/C=C/c1ccc2c(c1)OCO2)c1ccc(O)cc1O 8.42%
Cc1ccc(C(=O)C=Cc2ccc3c(c2)OCO3)c(C)c1 0.22%
Nc1ccccc1C(=O)/C=C/c1ccc2c(c1)OCO2 3.13%
COC(=O)/C=C/c1ccc2c(c1)OCO2 4.78%
COC(=O)c1ccccc1NC(=O)CSc1nnc(COc2cccc(OC)c2)n1C 0.63%
COc1ccc(CNC(=O)CSc2ncnc3ccccc23)cc1OC -8.65%
COc1ccc(N2CCN(CC(=O)Nc3ccc(SC(F)F)cc3)CC2)cc1 27.3%
N#Cc1c(NC(=S)NC(=O)Cc2cccs2)sc2c1CCCCC2 12.2%
COc1ccccc1N1CCN(C(=O)COc2ccc(S(=O)(=O)NC(C)C)cc2)CC1 0.75%
O=C(O)COc1ccccc1-c1ccccc1 -0.72%
CN1CCC(N(C)C(=O)COc2ccccc2Cl)CC1 -7.89%
N#Cc1ccc(C(=O)NC2CCCc3ccccc32)cc1 (configuration not stated) 5.64%
Cc1cn([C@H]2C[C@H](O)[C@@H](CNCc3ccc(F)c(N4CCOCC4)c3)O2)c(=O)[nH]c1=O -0.24%
CC(=O)Nc1ccccc1NC(=O)COc1cccc2ccccc12 -3.58%
COc1ccc(CCN=Cc2c(C)[nH]n(-c3ccc([N+](=O)[O-])cc3)c2=O)cc1OC 3.12%
Cc1ccc(S(=O)(=O)Nc2cccc(-n3cnnn3)c2)cc1 -12.1%
CC(=O)Nc1ccc(S(=O)(=O)Nc2cccc(-n3cnnn3)c2)cc1 -3.6%
NNC(=O)C1CC1c1ccc(Cl)cc1 (configuration not stated) -1.47%
CC(C)NC(=O)C1CCN(C2CCN(Cc3nc(C(C)C)cs3)CC2)CC1 10.5%
CC(=O)C(Sc1nc(NC(C)(C)C)nc(N(C)C)n1)C(C)=O -1.75%
O=C(CCNS(=O)(=O)c1ccc(Br)s1)Nc1ccc(Cl)cc1 -2.43%
CCOC(=O)c1ccc(CC(=O)c2oc3cc(O)ccc3c2C)o1 29.3%
COC(=O)c1ccc(CC(=O)c2ccc(O)cc2O)o1 21.4%
CCOC(=O)c1ccc(CC(=O)c2ccc(O)cc2O)o1 16.6%
Cc1cc(O)cc(O)c1C(=O)Cc1ccccc1 31%
Cc1onc(-c2c(Cl)cccc2Cl)c1C(N)=O 3.21%
Cc1nnc(-c2cccc(Br)c2)c2cn(-c3ccc(Br)cc3)nc12 -35.9%
CC(C)Oc1cc(NC(=O)CS(=O)(=O)CC(=O)N(C)C)c(Cl)cc1Cl 4.46%
O=C(COc1ccc2c(c1)CCC2)NCc1ccccc1 6.52%
COc1ccccc1CNC(=O)COc1ccc2c(c1)CCC2 -14.6%
COc1cccc(COC(=O)C2CC(=O)N(Cc3ccccc3)C2)c1OC (configuration not stated) 4.65%
CCOc1ccc(NC(=O)NCCCn2c(C)nc3cc(C)c(C)cc32)cc1 3.24%
Cc1cc2nc(C)n(CCCNC(=O)Nc3ccc(C#N)cc3)c2cc1C -0.77%
CCCCSc1nnc(CCCCCNC(=O)OC(C)(C)C)o1 1.82%
CN(C)S(=O)(=O)c1ccc(C(=O)OCC(=O)Nc2ccc(OC(F)F)cc2)cc1 -3.03%
NC(=O)CCc1c[nH]c2ccccc12 14.6%
NNC(=O)CCc1c[nH]c2ccccc12 1.22%
O=C(NC(=O)c1cccc(F)c1)Nc1nc(-c2ccc(F)cc2)cc(C(F)(F)F)n1 0.6%
Cc1nc([N+](=O)[O-])cn1CC(=O)c1ccc(F)cc1 -8.97%
CCn1c(SCC(=O)N2CCCc3ccccc32)nc2ccccc2c1=O -1.92%
CN(C(=O)c1ccccc1C(=O)OCC(=O)Nc1ccccc1)c1ccccc1 -8.92%
O=C(CCNS(=O)(=O)c1ccc(Br)s1)NCc1ccc2c(c1)OCO2 -6.46%
CCO[C@@H]1OC(C(=O)NCc2ccccc2)=C[C@H](c2coc3ccccc3c2=O)[C@H]1CCCO 6.31%
Cc1ccc(/C=C/C(=O)c2c(C)cc(C)[nH]c2=O)cc1 -2.58%
Cc1cc(C)c(C(=O)/C=C/c2cccs2)c(=O)[nH]1 1.47%
CCn1c(O)c(N=Nc2ccc(Cl)c(C(=O)O)c2)c2ccccc21 16%
O/N=C/c1nc2cc(Cl)ccc2o1 4.03%
CC(=O)N(C1=C(N2CCOCC2)C(=O)c2ccccc2C1=O)c1ccc(C(=O)O)cc1 14.4%
CC(=O)N(C1=C(N)C(=O)c2ccccc2C1=O)c1ccccc1 4.9%
COC(=O)c1[nH]c2c(c1C)C(=O)CC(c1ccc(OC)c(OC)c1)C2 (configuration not stated) -9.19%
C=CC[C@@H](CC(=O)N[C@H](CO)Cc1ccccc1)C(=O)N[C@@H](COC(=O)[C@@H](CC=C)CC(=O)OC(C)(C)C)Cc1ccccc1 -0.04%
CC1=C(C(=O)Nc2ccc(C)cc2)C(c2ccc(N(C)C)cc2)NC(=O)N1 (configuration not stated) -2.24% and 24.2%
CC1=C(C(=O)Nc2ccccc2)C(c2ccc(N(C)C)cc2)NC(=O)N1 (configuration not stated) 8.56%
O=C(NC(C(=O)N/N=C/c1cccc2ccccc12)c1n[nH]c(=O)c2ccccc12)c1ccccc1 (configuration not stated) 4.11%
O=[N+]([O-])c1ccc(NN=Cc2ccccc2O)nc1 7.07%
O=C(O)Cc1ccccc1C(=O)O 0.17%
O=C(O)Cc1c(O)ccc2ccccc12 3.01%
O=C(N/N=C1\CCCc2ccccc21)c1cccc([N+](=O)[O-])c1 3.37%
COC(=O)CCN(C(=O)c1ccc(N2CCCCC2)c([N+](=O)[O-])c1)c1ccccn1 -7.46%
COc1ccc(C(=O)NNC(=O)c2ccc(C)cc2)cc1S(=O)(=O)N1CCCC1 -1.1%
CCCCCC(=O)N1C[C@H](n2cc(C3CC3)nn2)[C@@H](O)C[C@@H]1c1ccc(C)cc1 -2.78%
COc1ccccc1C(=O)n1nc(-c2ccc(Cl)cc2)nc1N 20.4%
COc1ccc(C(=O)n2nc(-c3ccccc3)nc2N)cc1OC -0.61% and -0.84%
Cc1occc1C(=O)N(C)CC1CCCN(CCc2ccccc2F)C1 (configuration not stated) 7.6%
O/N=C1\CCCC\C1=C/c1ccccc1 5.14%
COc1ccc2c(c1)CC/C(=C/c1ccco1)C2=O 26.2%
O=C1/C(=C\c2ccccc2)CCC/C1=C/c1ccccc1 -1.78%
NC(=N\N=Cc1ccco1)/C(N)=N/N=Cc1ccco1 27.4%
O=C1C(=Cc2ccco2)CCC1=Cc1ccco1 -4.11%
O=C1/C(=C/c2ccco2)CCC1C1CCCC1 (configuration not stated) 25.4%
Cc1ccccc1C(=O)NC1CCS(=O)(=O)C1 (configuration not stated) -1.4%
CCc1ccc(CN(C)Cc2nc(Cc3ccc(OC)c(OC)c3)no2)nc1 -3.31%
COc1ccc(OC)c(NC(=O)CCN2CCN(c3ccccc3F)CC2)c1 25.7%
Nc1nc(CN2CCCCCC2)nc(Nc2ccc(F)cc2)n1 -3.7%
COc1ccc(S(=O)(=O)CCC(=O)NCCc2ccc(S(N)(=O)=O)cc2)cc1 12.3%
Cc1ccc(S(=O)(=O)CCC(=O)NCCc2ccccc2)cc1 1.3%
Cc1ccc(CCNC(=O)CCS(=O)(=O)c2ccc(Br)cc2)cc1 28.3%
Cc1ccc(S(=O)(=O)CCC(=O)NC2CCCCC2)cc1 3.12%
O=C(CCNS(=O)(=O)c1ccc(Br)cc1)NCCc1ccccc1 -1.9%
COc1ccc(S(=O)(=O)CCC(=O)NC2CCCCC2)cc1 23.2%
